BAZ2B inh: blocks human BAZ2B | Q9UIF8 | AlphaScreen BAZ2B-H3K14Ac peptide displacement | Potency, µM (titrated, usually from 114 µM), most hits filed as inhibitors | 360,000 tested, 4.4% active | AID 504333; also: nearly all actives have a fitted effect of over 60% in size
Target sequence (Q9UIF8 whole entry, looked up): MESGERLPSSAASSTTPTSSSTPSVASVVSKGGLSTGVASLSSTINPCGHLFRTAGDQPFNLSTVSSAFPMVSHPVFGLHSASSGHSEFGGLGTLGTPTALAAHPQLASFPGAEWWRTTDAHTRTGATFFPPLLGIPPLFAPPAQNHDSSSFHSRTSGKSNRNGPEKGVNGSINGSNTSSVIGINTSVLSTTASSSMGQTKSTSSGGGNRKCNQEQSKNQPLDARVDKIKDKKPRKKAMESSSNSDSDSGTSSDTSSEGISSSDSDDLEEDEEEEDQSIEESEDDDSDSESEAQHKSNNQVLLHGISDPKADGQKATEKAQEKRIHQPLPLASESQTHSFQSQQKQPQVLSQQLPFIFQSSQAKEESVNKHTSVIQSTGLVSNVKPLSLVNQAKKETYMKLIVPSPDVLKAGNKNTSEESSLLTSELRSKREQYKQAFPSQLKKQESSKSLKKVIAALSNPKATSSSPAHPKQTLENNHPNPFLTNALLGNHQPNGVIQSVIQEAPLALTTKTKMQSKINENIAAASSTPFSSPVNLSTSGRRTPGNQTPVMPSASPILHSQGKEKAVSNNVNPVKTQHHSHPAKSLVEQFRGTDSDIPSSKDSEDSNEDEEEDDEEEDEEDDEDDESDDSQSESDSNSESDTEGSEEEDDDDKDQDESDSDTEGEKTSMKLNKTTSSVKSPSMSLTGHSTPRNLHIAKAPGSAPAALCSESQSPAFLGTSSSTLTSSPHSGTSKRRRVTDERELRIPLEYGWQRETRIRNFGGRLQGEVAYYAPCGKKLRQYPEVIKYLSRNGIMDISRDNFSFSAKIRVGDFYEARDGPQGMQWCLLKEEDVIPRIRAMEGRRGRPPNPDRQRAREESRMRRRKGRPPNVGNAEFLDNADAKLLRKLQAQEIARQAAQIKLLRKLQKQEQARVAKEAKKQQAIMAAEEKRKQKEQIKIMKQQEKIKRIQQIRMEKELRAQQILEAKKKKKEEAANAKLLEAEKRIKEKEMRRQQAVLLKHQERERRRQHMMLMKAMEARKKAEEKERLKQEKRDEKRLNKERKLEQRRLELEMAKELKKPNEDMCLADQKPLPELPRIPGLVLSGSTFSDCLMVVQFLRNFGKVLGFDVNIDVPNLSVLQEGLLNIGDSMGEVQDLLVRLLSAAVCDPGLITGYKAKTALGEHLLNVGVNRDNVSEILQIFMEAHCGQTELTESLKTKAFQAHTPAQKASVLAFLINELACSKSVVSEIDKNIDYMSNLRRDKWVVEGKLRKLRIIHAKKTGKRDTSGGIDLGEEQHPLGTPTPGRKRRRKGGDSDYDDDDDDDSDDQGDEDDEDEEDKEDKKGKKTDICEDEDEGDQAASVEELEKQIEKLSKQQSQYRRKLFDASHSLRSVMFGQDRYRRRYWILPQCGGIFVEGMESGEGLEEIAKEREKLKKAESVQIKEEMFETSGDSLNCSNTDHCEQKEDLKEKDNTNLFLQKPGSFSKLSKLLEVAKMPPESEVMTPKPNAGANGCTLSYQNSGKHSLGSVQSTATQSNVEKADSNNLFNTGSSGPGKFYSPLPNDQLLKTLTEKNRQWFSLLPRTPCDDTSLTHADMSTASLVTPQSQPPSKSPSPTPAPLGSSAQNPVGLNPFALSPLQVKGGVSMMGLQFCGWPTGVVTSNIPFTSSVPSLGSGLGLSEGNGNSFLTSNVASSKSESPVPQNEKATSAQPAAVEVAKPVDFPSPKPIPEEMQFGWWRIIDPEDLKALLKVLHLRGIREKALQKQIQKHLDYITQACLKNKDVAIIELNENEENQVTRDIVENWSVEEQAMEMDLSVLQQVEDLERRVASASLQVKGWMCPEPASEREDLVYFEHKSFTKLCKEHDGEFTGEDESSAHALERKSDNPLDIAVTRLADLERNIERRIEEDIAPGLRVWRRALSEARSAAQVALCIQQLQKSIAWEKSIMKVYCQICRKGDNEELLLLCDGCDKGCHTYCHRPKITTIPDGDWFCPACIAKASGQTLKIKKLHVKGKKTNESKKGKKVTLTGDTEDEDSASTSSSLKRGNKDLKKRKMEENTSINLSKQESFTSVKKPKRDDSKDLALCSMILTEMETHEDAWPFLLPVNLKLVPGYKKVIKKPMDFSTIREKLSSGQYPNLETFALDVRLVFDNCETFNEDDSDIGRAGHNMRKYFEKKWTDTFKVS
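Multi-concentration screen (max 110 uM) measuring displacement of acetylated histone H3 peptide from BAZ2B by AlphaScreen, using 50 nM protein, 50 nM peptide and 10 ug/mL streptavidin donor plus Ni-chelate acceptor beads.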
HP1b binding inh: inhibitors of HP1-beta chromodomain binding to methylated histone tails; Potency, µM (series often up to 114 µM), actives largely listed as inhibitors; 390,000 tested, 0.56% active; AlphaScreen HP1-beta / biotin-H3K9me3 peptide binding; P83916; also: nearly all actives have a fitted effect of over 70% in size
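Compound inhibition of the preformed complex between 50 nM HP1-beta and 50 nM biotinylated H3K9me3 peptide was read by AlphaScreen. Buffer was PBS pH 7.4 with 0.01% Tween-20. Incubations ran 30 min at room temperature, with 10 ug/mL donor/acceptor beads.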
G9a inh: G9a (human) methyltransferase inhibition. AID 504332. G9a H3K9 monomethylation, AlphaScreen, 2 h. 350,000 tested, 8.8% active. Potency, µM (highest dose often 102 µM), hits mostly inhibitors; also: nearly all actives have a fitted effect of over 75% in size
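Methyltransferase reactions run at room temperature for 2 h (20 nM enzyme, 500 nM biotin-H3K9 peptide, 20 uM SAM) after a 15 min compound preincubation; product detected by AlphaScreen beads and anti-H3K9me1 antibody.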
Sfp inh: blocks B. subtilis Sfp PPTase activity; Q9F4F7; Biochemical Sfp PPTase activity, qHTS; Potency, µM, usual class: inhibitors; 310,000 tested, 3.5% active; AID 1490;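 also: the enzyme is Sfp with the accession as filed and its product quenches rhodamine fluorescence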
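Buffer: 50 mM Hepes-Na pH 7.6, 10 mM MgCl2, 0.01% Nonidet P-40, 0.01% BSA. Enzyme 15 nM, pre-exposed to compound 15 min; substrates then added and fluorescence change tracked over 30 min.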
JMJD2A Tudor inh: JMJD2A Tudor domain (human) inhibition; AlphaScreen JMJD2A-Tudor / H3K4me3 peptide binding; O75164; AID 504339; 390,000 tested, 4.4% active; Potency, µM (series often up to 114 µM), most hits filed as inhibitors; also: nearly all actives have a fitted effect of over 50% in size
12-LOX inh: blocks human arachidonate 12S-lipoxygenase | purified 12hLO, xylenol orange hydroperoxide absorbance | Potency, µM (titrated, usually from 108 µM), actives largely listed as inhibitors | 580,000 tested, 1.1% active | P18054 | AID 1671190
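Hydroperoxide product was detected by ferrous iron/xylenol orange as the 573 to 405 nm absorbance ratio. Arachidonic acid at 40 uM (final) was turned over for 30 min at room temperature by 150 nM human 12hLO, pH 7.0 Hepes buffer, after 15 min compound preincubation.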
Numbers stand for hits; n = inactive; u = inconclusive; x = no result shown; [ ] = dose if it differs, or a comment. Rows were chosen to be rich in hits. Some 8.7% of all compounds tested hit in one or more screens of this group. Calls follow the shape of the dose curve; as a rule, active = well fitted curve in the direction sought with a large enough effect; inconclusive = small, poorly fitted or top-dose-only effect, or another doubt; inactive = no such curve, though single readings can be large; an effect the other way counts as inactive or inconclusive.

SMILES	BAZ2B inh	HP1b binding inh	G9a inh	Sfp inh	JMJD2A Tudor inh	12-LOX inh
Oc1ccc(/C=N/n2c(-c3ccco3)csc2=Nc2cccnc2)c(O)c1	u	n	u	44.7µM	n	u
CCCCOC(=O)COc1ccc2c(=O)c(Oc3ccc(OC)cc3)coc2c1	x	x	x	x	x	n
O=C(CSc1nnc(Cc2cc(=O)[nH]c(=O)[nH]2)n1-c1ccc(Cl)cc1)NC1CCCC1	n	n	39.8µM	n	n	u
CC(C)C(=O)Nc1ccc2[nH]cc(C(C(=O)O)N3CCCCC3)c2c1 (stereo not drawn)	x	x	x	x	x	n
Cc1ccc(NC(=O)Cn2nnc(C(=O)NCCc3ccccc3)c2N)c(C)c1	u	n	n	n	11µM	x
CCn1ccnc1CN1CCCC(CCc2ccc(OC)cc2)C1 (stereo not drawn)	x	x	x	x	x	n
Cn1nccc1C(=O)N1CC(CNC(=O)c2ccccc2)C2(C1)CN(c1ccccc1)C2 (stereo not drawn)	x	x	x	x	x	n
CC(=O)Nc1ccc(NC(=O)c2ccco2)cc1	n	n	n[2.33 µM]	n	n	n
Cc1cnc(CC2CCN(S(=O)(=O)c3cccs3)C2)n1CC1CC1 (stereo not drawn)	x	x	x	x	x	n
COc1cc(C(=O)Nc2cc(Cl)ccc2OCC2CCCO2)cc(OC)c1OC (stereo not drawn)	x	x	x	x	x	n
CS(=O)(=O)Nc1ccc(-c2n[nH]c(=S)n2-c2ccccc2)cc1	n	n	0.5µM	n	5.6µM	u
CCc1ccc2[nH]c(C)c(CN3CCCC(C)C3)c(=O)c2c1 (stereo not drawn)	x	x	x	x	x	n
CCc1n[nH]c(=S)n1/N=C/c1cccc2ccccc12	n	n	1.6µM	n	u	u
COc1cccc(C2=C(C(C)=O)Sc3nnc(-c4ccccc4)n3N2C(C)=O)c1	x	x	x	x	x	n
Cc1ccc(C(=O)N2CCCn3ccnc3C2C(C)C)c(=O)[nH]1 (stereo not drawn)	x	x	x	x	x	n
COc1cccc(N=Nc2c(N)[nH][nH]c2=O)c1	n	n	4.47µM	n	n	u
CCOc1c(Cl)cc(CNc2nnnn2C)cc1OC	n	n	n	n	n	u
O=C(/C=C/c1cccs1)NC(=S)NNC(=O)Cc1cccs1	n	n	4.5µM	n	n	n
Cc1cccc(-c2nc3c(c(SCC(=O)N4CCOCC4)n2)Cc2c(CO)cnc(C)c2O3)c1	u	n	45µM	n	u	x
CC(=O)Nc1ccc2nc3c(=O)n(C)c(=O)n(C)c3nc2c1	u	n	40µM	u	79µM	n
Cc1n[nH]c(=O)c2c(NC(=O)COC(=O)Cc3c(F)cccc3Cl)oc(C)c12	n	n	25µM	x	n	n
CC(=O)Nc1ccc(-c2nc3cc(C(C)C)ccc3o2)cc1	x	x	x	x	x	n
Cc1[nH][nH]c(=O)c1C(c1ccc(-c2ccccc2C(=O)O)o1)c1c(C)[nH][nH]c1=O	35µM	n	3.5µM	u	89µM	u
Cc1ccccc1NC(=O)c1cc(-c2ccco2)nc2ccccc12	x	u	x	x	20µM	u
CCCc1cc(Nc2cccc(OC)c2)n2ncnc2n1	n	n	n	n	n	n
SMILES	BAZ2B inh	HP1b binding inh	G9a inh	Sfp inh	JMJD2A Tudor inh	12-LOX inh
O=C(COC(=O)c1ccco1)NCc1ccc2c(c1)OCO2	n	n	n	n	n	n
Nc1c(C(=O)O)ccc2c1C(=O)c1ccccc1C2=O	35µM	u	35µM	n	u	n
CCC(=O)N(C1CCOCC1)C1CCN(S(=O)(=O)c2ccc(F)cc2F)CC1	x	x	x	x	x	n
c1ccc(OCCN2CCC(c3nc4ccccc4s3)CC2)cc1	x	x	x	x	x	5µM
COc1ccc(-c2nnn(CC(=O)N3CCCC3c3ccc4c(c3)OCCO4)n2)cc1OC (stereo not drawn)	x	x	x	x	x	n
CCOc1cc(CNCc2ccccn2)cc(Cl)c1OC	56.2µM	n	u	n	44.7µM	n
Oc1ccc(/C=N/N(c2ccccc2)c2ccccc2)c(O)c1O	25µM	x	14µM	n	x	11µM
COc1ccc(-n2ncc(C(=O)Nc3ccc(C)cc3Cl)c2C2CCN(C(=O)OC(C)(C)C)CC2)cc1	n	n	n	x	n	n
NS(=O)(=O)c1ccc(CNC(=O)c2ccccc2SCC(=O)N2CCCC2)cc1	n	n	35µM	x	n	n
CCc1cccc(NS(=O)(=O)c2c(C)nc3scc(C)n3c2=O)c1	n	n	28µM	n	n	n
O=C(O)/C=C/C(=O)Nc1ccccc1-c1ccccc1	n	n	n[0.501 µM]	31.6µM	n	u
Cc1ccc(S(=O)(=O)/N=C/c2cccs2)cc1	x	x	x	x	x	n
Cc1cc(C(=O)Nn2c(C)nc3ccccc3c2=O)ccc1[N+](=O)[O-]	n	n	n	n	n	n
CC(C)Oc1cccc(-c2cn(C)c(=O)n3cc(CN4CCOCC4)nc23)c1	x	x	x	x	x	n
C(=N\NCc1ccccc1)/c1ccc2nccnc2c1	n	n	50µM	n	n	n
Cc1ccc(C(=O)Nc2cc(Cl)ccc2-n2cncn2)o1	n	n	8.9µM	x	n	n
Cc1ccc(C)c(S(=O)(=O)N/N=C/c2ccc(C(=O)O)cc2)c1	n	n	35µM	n	n	n
COc1ccc(C)cc1N1CC(C(=O)Nc2ncn[nH]2)CC1=O (stereo not drawn)	x	x	x	x	x	n
O=C1/C(=C/C=C/c2ccco2)SC(=S)N1c1ccc(O)cc1	31.6µM	28.2µM	12.6µM	20µM	n[11.4 µM]	n
Cc1cc(=O)oc2cc(OCC(=O)Nc3nnc(C(C)C)s3)ccc12	n	n	45µM	n	n	n
CCN(CC)c1ccc(NC(=S)NCC2CCCO2)cc1 (stereo not drawn)	45µM	u	u	n	u	u
Cc1cc(SCC(=O)c2ccc(F)cc2)nc2ccccc12	x	x	x	x	x	n
CCN1CCN(CCCN(Cc2ccco2)C(=S)Nc2ccc(C)c(Cl)c2)CC1	n	n	35.5µM	n	n	n
COc1cccc(O)c1O	x	x	x	20µM	x	x
O=C1NC2(CCN(Cc3cncs3)CC2)Oc2ccccc21	x	x	x	x	x	n
O=S(=O)(NCc1ccccn1)c1cccc2nsnc12	u	n	20µM	n	u	n
CO[C@H]1[C@H](NC(=O)c2cnn3cccnc23)c2ccccc2C12CCNCC2	x	x	x	x	x	n
CN(C)C(=O)CSc1nc2ccccc2n1CC(=O)N1CCN(c2ccccc2)CC1	n	n	n	n	n	n
O=C(NNC(=O)C1CCCCC1)c1ccccc1Br	x	x	x	x	x	n
CCOc1ccc(Oc2ccccc2NC(=O)CN2C(=O)NC3(CCCC3)C2=O)cc1	n	n	56.2µM	x	n	n

Screening data (PubChem)
